Laboratory results: the supplement of paper PMC12494721
Where a name gives a salt, the structure may show the parent alone.

Assays:
Conditions in all cases: incubation time: 27 h, anaerobic, 37 °C;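 for the amine columns active = adjusted P below 0.05 in both replicates with a change the same way and a mean fold change under 0.8 or over 1.25; inactive = the rest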
[1] = system: Clostridium sporogenes DSM 1664; experiment: growth (OD595) fold change vs plate DMSO controls (fold change (ratio)); higher = more growth
How it was run: (§1)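 After 27 h at 37 °C under anaerobic conditions, 96-well cultures in mGAM were shaken and read at 595 nm. The readings were blank-subtracted, corrected for compound background using 20 µM compound solutions in water, and converted to OD with a calibration factor of 5. Growth is defined as the fold change over the median of DMSO controls on each plate. Fold changes above 1.5 were set to NA, and each value is the mean of 2 biological replicates.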

Escherichia coli IAI1 [2] = experiment: as above
How it was run: as §1

[3] = system: Klebsiella aerogenes DSM 30053; experiment: as above
How it was run: as §1

[4] = system: Ruminococcus gnavus DSM 108212; experiment: as above
How it was run: as §1

[5] = system: Klebsiella aerogenes DSM 30053; experiment: fold change of Histamine concentration vs plate DMSO controls (fold change (ratio)); higher = more amine produced, active = hit call of the paper (significant change in both replicates, either direction)
How it was run: (§2)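 Extracts of whole anaerobic mGAM cultures were analysed for amines by LC–triple-quadrupole MS with dynamic MRM and external calibration curves, with drift corrected within batch. Four gut strains were grown at 37 °C for 27 h in 80 µL wells with compounds at 20 µM final, sweeteners at 50 µM final. Each value expresses fold change over plate DMSO controls. The average of 2 biological replicates is shown.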

[6] = system: Clostridium sporogenes DSM 1664; experiment: fold change of Tryptamine concentration vs plate DMSO controls (fold change (ratio)); higher = more amine produced, active = hit call of the paper (significant change in both replicates, either direction)
How it was run: as §2

[7] = system: Ruminococcus gnavus DSM 108212; experiment: as above
How it was run: as §2

Escherichia coli IAI1 [8] = experiment: fold change of Putrescine concentration vs plate DMSO controls (fold change (ratio)); higher = more amine produced, active = hit call of the paper (significant change in both replicates, either direction)
How it was run: as §2

[9] = system: Klebsiella aerogenes DSM 30053; experiment: as above
How it was run: as §2

Escherichia coli IAI1 [10] = experiment: fold change of Cadaverine concentration vs plate DMSO controls (fold change (ratio)); higher = more amine produced, active = hit call of the paper (significant change in both replicates, either direction)
How it was run: as §2

[11] = system: Klebsiella aerogenes DSM 30053; experiment: as above
How it was run: as §2

[12] = system: Ruminococcus gnavus DSM 108212; experiment: fold change of 2-Phenylethylamine concentration vs plate DMSO controls (fold change (ratio)); higher = more amine produced, active = hit call of the paper (significant change in both replicates, either direction)
How it was run: as §2

CN(C)CCCN1c2ccccc2Sc2ccc(C(F)(F)F)cc21 [Triflupromazine hydrochloride] (20 µM)
growth [1]: 1.08 | growth (Escherichia coli IAI1 [2]): 1.04 | growth [3]: 1.01 | growth [4]: 1.21 | fold change of Histamine concentration [5]: 0.959 (inactive) | fold change of Tryptamine concentration [6]: 1.05 (inactive) | fold change of Tryptamine concentration [7]: 0.814 (inactive) | fold change of Putrescine concentration (Escherichia coli IAI1 [8]): 1.01 (inactive) | fold change of Putrescine concentration [9]: 0.998 (inactive) | fold change of Cadaverine concentration (Escherichia coli IAI1 [10]): 1.08 (inactive) | fold change of Cadaverine concentration [11]: 1.01 (inactive) | fold change of 2-Phenylethylamine concentration [12]: 0.821 (inactive)

CC(=O)O[C@]1(C(C)=O)CC[C@H]2[C@@H]3C=C(Cl)C4=CC(=O)CC[C@]4(C)[C@H]3CC[C@@]21C [Chlormadinone acetate] (20 µM)
growth [1]: 1.01 | growth (Escherichia coli IAI1 [2]): 1 | growth [3]: 0.994 | growth [4]: 0.974 | fold change of Histamine concentration [5]: 1.04 (inactive) | fold change of Tryptamine concentration [6]: 0.965 (inactive) | fold change of Tryptamine concentration [7]: 0.931 (inactive) | fold change of Putrescine concentration (Escherichia coli IAI1 [8]): 1.04 (inactive) | fold change of Putrescine concentration [9]: 1.02 (inactive) | fold change of Cadaverine concentration (Escherichia coli IAI1 [10]): 1.02 (inactive) | fold change of Cadaverine concentration [11]: 0.995 (inactive) | fold change of 2-Phenylethylamine concentration [12]: 0.895 (inactive)

COc1cc(NC(C)CCCN)c2ncccc2c1 (stereo unspecified) [Primaquine diphosphate] (20 µM)
growth [1]: 1.08 | growth (Escherichia coli IAI1 [2]): 1.02 | growth [3]: 1.07 | growth [4]: 0.905 | fold change of Histamine concentration [5]: 0.851 (inactive) | fold change of Tryptamine concentration [6]: 1.03 (inactive) | fold change of Tryptamine concentration [7]: 1.07 (inactive) | fold change of Putrescine concentration (Escherichia coli IAI1 [8]): 1.03 (inactive) | fold change of Putrescine concentration [9]: 0.943 (inactive) | fold change of Cadaverine concentration (Escherichia coli IAI1 [10]): 1 (inactive) | fold change of Cadaverine concentration [11]: 1.02 (inactive) | fold change of 2-Phenylethylamine concentration [12]: 1.09 (inactive)

Cc1c(C)c2c(c(C)c1O)CCC(C)(C(=O)O)O2 (stereo unspecified) [Trolox] (20 µM)
growth [1]: 0.897 | growth (Escherichia coli IAI1 [2]): 0.987 | growth [3]: 0.962 | growth [4]: 0.896 | fold change of Histamine concentration [5]: 1.13 (inactive) | fold change of Tryptamine concentration [6]: 0.995 (inactive) | fold change of Tryptamine concentration [7]: 1.02 (inactive) | fold change of Putrescine concentration (Escherichia coli IAI1 [8]): 0.926 (inactive) | fold change of Putrescine concentration [9]: 1.04 (inactive) | fold change of Cadaverine concentration (Escherichia coli IAI1 [10]): 0.986 (inactive) | fold change of Cadaverine concentration [11]: 0.984 (inactive) | fold change of 2-Phenylethylamine concentration [12]: 1.03 (inactive)

O=C(O)CCc1nc(-c2ccccc2)c(-c2ccccc2)o1 [Oxaprozin] (20 µM)
growth [1]: 1.08 | growth (Escherichia coli IAI1 [2]): 1.04 | growth [3]: 0.984 | growth [4]: 1.06 | fold change of Histamine concentration [5]: 1.04 (inactive) | fold change of Tryptamine concentration [6]: 1.03 (inactive) | fold change of Tryptamine concentration [7]: 1.03 (inactive) | fold change of Putrescine concentration (Escherichia coli IAI1 [8]): 1.01 (inactive) | fold change of Putrescine concentration [9]: 1 (inactive) | fold change of Cadaverine concentration (Escherichia coli IAI1 [10]): 0.96 (inactive) | fold change of Cadaverine concentration [11]: 0.979 (inactive) | fold change of 2-Phenylethylamine concentration [12]: 1.1 (inactive)

COc1c(-c2ccc3cc(NS(C)(=O)=O)ccc3c2)cc(-n2ccc(=O)[nH]c2=O)cc1C(C)(C)C [Dasabuvir] (20 µM)
growth [1]: 1.04 | growth (Escherichia coli IAI1 [2]): 0.964 | growth [3]: 1.01 | growth [4]: 0.849 | fold change of Histamine concentration [5]: 0.969 (inactive) | fold change of Tryptamine concentration [6]: 0.847 (inactive) | fold change of Tryptamine concentration [7]: 0.747 (active) | fold change of Putrescine concentration (Escherichia coli IAI1 [8]): 1.01 (inactive) | fold change of Putrescine concentration [9]: 0.999 (inactive) | fold change of Cadaverine concentration (Escherichia coli IAI1 [10]): 0.989 (inactive) | fold change of Cadaverine concentration [11]: 0.99 (inactive) | fold change of 2-Phenylethylamine concentration [12]: 0.754 (inactive)

C#C[C@]1(O)CC[C@H]2[C@@H]3CCc4cc(O)ccc4[C@H]3CC[C@@]21C [Ethinylestradiol] (20 µM)
growth [1]: 1.22 | growth (Escherichia coli IAI1 [2]): 1.04 | growth [3]: 1.07 | growth [4]: 1.05 | fold change of Histamine concentration [5]: 1.01 (inactive) | fold change of Tryptamine concentration [6]: 1.01 (inactive) | fold change of Tryptamine concentration [7]: 0.972 (inactive) | fold change of Putrescine concentration (Escherichia coli IAI1 [8]): 1.05 (inactive) | fold change of Putrescine concentration [9]: 0.998 (inactive) | fold change of Cadaverine concentration (Escherichia coli IAI1 [10]): 1.01 (inactive) | fold change of Cadaverine concentration [11]: 1.01 (inactive) | fold change of 2-Phenylethylamine concentration [12]: 0.936 (inactive)

O=C(O)c1ccccc1Nc1cccc(C(F)(F)F)c1 [Flufenamic acid] (20 µM)
growth [1]: 1.16 | growth (Escherichia coli IAI1 [2]): 0.983 | growth [3]: 1.07 | growth [4]: 0.538 | fold change of Histamine concentration [5]: 0.993 (inactive) | fold change of Tryptamine concentration [6]: 0.918 (inactive) | fold change of Tryptamine concentration [7]: 0.989 (inactive) | fold change of Putrescine concentration (Escherichia coli IAI1 [8]): 1.03 (inactive) | fold change of Putrescine concentration [9]: 1.02 (inactive) | fold change of Cadaverine concentration (Escherichia coli IAI1 [10]): 1.03 (inactive) | fold change of Cadaverine concentration [11]: 1.02 (inactive) | fold change of 2-Phenylethylamine concentration [12]: 0.981 (inactive)

COCCCOc1ccnc(C[S+]([O-])c2nc3ccccc3[nH]2)c1C (stereo unspecified) [Rabeprazole sodium salt] (20 µM)
growth [1]: 1.24 | growth (Escherichia coli IAI1 [2]): 0.993 | growth [3]: 1.03 | growth [4]: 1.26 | fold change of Histamine concentration [5]: 0.965 (inactive) | fold change of Tryptamine concentration [6]: 1.09 (inactive) | fold change of Tryptamine concentration [7]: 1.15 (inactive) | fold change of Putrescine concentration (Escherichia coli IAI1 [8]): 0.886 (inactive) | fold change of Putrescine concentration [9]: 0.95 (inactive) | fold change of Cadaverine concentration (Escherichia coli IAI1 [10]): 0.955 (inactive) | fold change of Cadaverine concentration [11]: 1.03 (inactive) | fold change of 2-Phenylethylamine concentration [12]: 1.23 (inactive)

OC[C@H]1O[C@H](O[C@]2(CCl)O[C@H](CCl)[C@@H](O)[C@@H]2O)[C@H](O)[C@@H](O)[C@H]1Cl [Sucralose] (50 µM)
growth [1]: 1 | growth (Escherichia coli IAI1 [2]): 0.927 | growth [3]: 1.03 | growth [4]: 1.36 | fold change of Histamine concentration [5]: 0.892 (inactive) | fold change of Tryptamine concentration [6]: 1.28 (active) | fold change of Tryptamine concentration [7]: 1.11 (inactive) | fold change of Putrescine concentration (Escherichia coli IAI1 [8]): 0.948 (inactive) | fold change of Putrescine concentration [9]: 0.943 (inactive) | fold change of Cadaverine concentration (Escherichia coli IAI1 [10]): 1.09 (inactive) | fold change of Cadaverine concentration [11]: 1.06 (inactive) | fold change of 2-Phenylethylamine concentration [12]: 1.2 (inactive)

CC(CCc1ccccc1)NCC(O)c1ccc(O)c(C(N)=O)c1 (stereo unspecified) [Labetalol hydrochloride] (20 µM)
growth [1]: 1.09 | growth (Escherichia coli IAI1 [2]): 0.963 | growth [3]: 0.974 | growth [4]: 0.85 | fold change of Histamine concentration [5]: 0.944 (inactive) | fold change of Tryptamine concentration [6]: 1 (inactive) | fold change of Tryptamine concentration [7]: 0.967 (inactive) | fold change of Putrescine concentration (Escherichia coli IAI1 [8]): 1.01 (inactive) | fold change of Putrescine concentration [9]: 0.996 (inactive) | fold change of Cadaverine concentration (Escherichia coli IAI1 [10]): 0.923 (inactive) | fold change of Cadaverine concentration [11]: 1 (inactive) | fold change of 2-Phenylethylamine concentration [12]: 0.939 (inactive)

C=CC[N@@+]12CC[C@@]34c5ccccc5N5/C=C6/[C@H]7C[C@H]8[C@@]9(CC[N@@+]8(CC=C)C/C7=C/CO)c7ccccc7N(/C=C(/[C@@H](C[C@@H]31)/C(=C\CO)C2)[C@H]54)[C@@H]69 [Alcuronium chloride] (20 µM)
growth [1]: 1.09 | growth (Escherichia coli IAI1 [2]): 0.982 | growth [3]: 1.01 | growth [4]: 1.26 | fold change of Histamine concentration [5]: 1.04 (inactive) | fold change of Tryptamine concentration [6]: 1.03 (inactive) | fold change of Tryptamine concentration [7]: 1.05 (inactive) | fold change of Putrescine concentration (Escherichia coli IAI1 [8]): 1.12 (inactive) | fold change of Putrescine concentration [9]: 0.99 (inactive) | fold change of Cadaverine concentration (Escherichia coli IAI1 [10]): 0.915 (inactive) | fold change of Cadaverine concentration [11]: 1.02 (inactive) | fold change of 2-Phenylethylamine concentration [12]: 1.07 (inactive)

Cc1ccnc(NS(=O)(=O)c2ccc(N)cc2)n1 [Sulfamerazine] (20 µM)
growth [1]: 0.951 | growth (Escherichia coli IAI1 [2]): 1.06 | growth [3]: 1.07 | growth [4]: 1.06 | fold change of Histamine concentration [5]: 0.995 (inactive) | fold change of Tryptamine concentration [6]: 0.975 (inactive) | fold change of Tryptamine concentration [7]: 0.995 (inactive) | fold change of Putrescine concentration (Escherichia coli IAI1 [8]): 1 (inactive) | fold change of Putrescine concentration [9]: 0.999 (inactive) | fold change of Cadaverine concentration (Escherichia coli IAI1 [10]): 1.01 (inactive) | fold change of Cadaverine concentration [11]: 1.02 (inactive) | fold change of 2-Phenylethylamine concentration [12]: 0.97 (inactive)
